From PubChem
Mito fusion act: mitochondrial division inhibition or fusion activation; S. cerevisiae fusion-defective mutant growth rescue, CellTiterGlo 48 h; Potency, µM (series often up to 46.1 µM), most hits filed as activators; 0.23% of 320,000 active; also: nearly all actives have a fitted effect of over 45% in size
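S. cerevisiae fusion-defective temperature-sensitive mutants (e.g. fzo1-1, mgm1-5) grown 48 h at 37C in YPEG (ethanol/glycerol non-fermentable) medium with 23 nl compound per well; growth rescue read as CellTiterGlo luminescence.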
FUS suppressor: suppressors of FUS proteinopathy in yeast | 0.24% of 390,000 active | Potency, µM (doses to about 76.6 µM), usual class: activators | AID 1347120 | S. cerevisiae FUS-expressing, growth rescue, OD600, 24 h; also: nearly all actives have a fitted effect of over 55% in size
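Galactose (2%) drives FUS expression in yeast precultured in raffinose; seeding density OD 0.005. Test compounds incubated 24hr at 30C and 99% humidity before absorbance at 600 nm was measured.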
Abeta yeast res: A-beta toxicity reversal in yeast. yeast expressing A-beta42, growth rescue, OD600, 48 h; response scale: 0% DMSO, 100% iron-clioquinol control. Potency, µM (series often up to 46.1 µM), usual class: activators. 0.063% of 410,000 active; also: nearly all actives have a fitted effect of over 55% in size
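Yeast A-beta toxicity model in growth medium with pinned compounds, 48 h at 30 C; growth read as absorbance at 600 nm. Normalized to FeCl3/clioquinol equimolar mix (positive) and DMSO (negative).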
aSyn yeast inh: rescues yeast growth from alpha-synuclein toxicity | Yeast expressing alpha-synuclein, growth rescue, BacTiter-Glo, 24 h | Potency, µM (doses to about 46.1 µM), most hits filed as activators | 0.14% of 370,000 active; also: nearly all actives have a fitted effect of over 65% in size
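Rescue of yeast growth: cells expressing toxic alpha-synuclein, induced in galactose at OD600 0.02, incubated with compound 24 h at 30 C. ATP luminescence quantified growth; inhibitors of toxicity appear as activators.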
TDP43 rescue: inhibitors of TDP-43 toxicity in yeast; TDP-43 expressing yeast growth rescue, BacTiter-Glo, 24 h; Potency, µM (top dose mostly 46.1 µM), usual class: activators; 1.8% of 410,000 active; also: nearly all actives have a fitted effect of over 50% in size
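Cell-based yeast growth screen: TDP-43 expression induced in galactose, inoculum OD600=0.02 after raffinose pregrowth to mid-log. Read-out BacTiter-Glo luminescence at 24 hr, 30 deg C; inhibition of toxicity seen as signal increase.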
Each line names hits and unclear results; the compound was inactive in the other large screens; ! = not confirmed by another sample. In the library only some 2.2% were active in any assay of this set; here they are far more common. Calls follow the shape of the dose curve; as a rule, active = well fitted curve in the direction sought with a large enough effect; inconclusive = small, poorly fitted or top-dose-only effect, or another doubt; inactive = no such curve, though single readings can be large; an effect the other way counts as inactive or inconclusive.

CCOc1ccc(CN2C(=O)c3ccccc3C2C(=O)NCCc2ccc(OC)c(OC)c2)cc1 (configuration not stated)	none (no result: Mito fusion act, aSyn yeast inh)
CCn1c(COc2ccc(C)cc2)nnc1SCC(=O)Nc1cc(OC)ccc1OC	FUS suppressor inconclusive, TDP43 rescue 12.6µM
N/C(=N\OC(=O)c1ccc2ccccc2c1)c1ccncc1	TDP43 rescue 13µM
Cc1cc(N2CCN(C(=O)c3ccoc3)CC2)n2nc(-c3ccccc3)cc2n1	none (no result: Mito fusion act)
CC(C)c1cccc(-c2csc(C(O)c3ccc(F)c(F)c3)n2)c1 (configuration not stated)	none (no result: Mito fusion act)
CC1=C(C)CS(=O)N(S(=O)(=O)c2ccccc2)C1 (configuration not stated)	TDP43 rescue 12.6µM
Cc1nnc(SCC(=O)N2CCC(c3noc4ccc(F)cc34)CC2)s1	none
O=C(C[C@H]1C/C=C\C[C@H](Cc2ccc(F)cc2)C(=O)O[C@@H](c2ccccc2)CNC1=O)N[C@H](CO)Cc1ccccc1	FUS suppressor 28µM (no result: Mito fusion act)
O=C(Nc1ccc(Br)cc1Br)Nc1cccc2[nH]c([C@@H]3O[C@H](CO)[C@@H](O)[C@H](O)[C@H]3O)nc12	aSyn yeast inh inconclusive (no result: Mito fusion act)
Cc1onc(-c2c(F)cccc2Cl)c1C(=O)c1ccc(F)cc1	TDP43 rescue 13µM
COC(=O)C1=NN(C(=O)c2ccc(Cl)cc2)C(O)(c2ccccc2)C1 (configuration not stated)	aSyn yeast inh 20µM
CCOc1ccc(NC(=O)c2sc(-n3nc(C)c(CCC(C)C)c3C)nc2C)cc1	none (no result: Mito fusion act, aSyn yeast inh)
Cc1nc([N+](=O)[O-])cn1CC(=O)c1ccc2c(c1)OCCCO2	none (no result: Mito fusion act, FUS suppressor, Abeta yeast res, TDP43 rescue)
C#CCN1C(C)=C(C(=O)OC)C(c2cccc([N+](=O)[O-])c2)C(C(=O)OCC)=C1C (configuration not stated)	Mito fusion act 4.6µM!
COc1ccc(-c2csc(-c3cccnc3)n2)cc1C	TDP43 rescue 16µM
O=C(Nc1ccc(OC(=O)c2ccco2)cc1)c1ccco1	none
COc1ccc(C2CC(=O)c3cnc(NC(=O)c4ccccc4OC)nc3C2)c(OC)c1 (configuration not stated)	Mito fusion act inconclusive, TDP43 rescue 17.8µM
Cc1cccc(N(CC(O)Cn2c3ccccc3c3ccccc32)S(=O)(=O)c2ccc(F)cc2)c1 (configuration not stated)	FUS suppressor inconclusive (no result: Mito fusion act, aSyn yeast inh)
COc1ccc(C(=O)NC2CCCc3c2cnn3-c2cc(F)cc(F)c2)c(OC)c1OC (configuration not stated)	Mito fusion act 11.2µM
CSC1=NC2(CCN(C(=O)NC3CCCCC3)CC2)N=C1c1ccc(C(C)(C)C)cc1	none (no result: Mito fusion act, aSyn yeast inh)
C[C@H](CO)N1C[C@H](C)[C@@H](CN(C)C(=O)C2CC2)OCc2cnnn2CCCC1=O	TDP43 rescue inconclusive (no result: Mito fusion act)
Cc1nc(-c2ccc(S(=O)(=O)N3CCN(c4ccccc4F)CC3)cc2)co1	none (no result: Mito fusion act)
O=C1NC[C@H](c2ccccc2)OC(=O)[C@H](Cc2ccc(F)cc2)CC/C=C/C[C@H]1CC(=O)N(CCO)Cc1ccccc1	FUS suppressor 32µM (no result: Mito fusion act)
C/C(=N\NC(=S)NCc1ccccc1)c1ccc(C#N)cc1	Mito fusion act inconclusive
CCOc1ccccc1NC(=O)C1CCCN1S(=O)(=O)c1ccc2nc(-c3ccccc3)[nH]c2c1 (configuration not stated)	none (no result: Mito fusion act, aSyn yeast inh)
COc1ccc(CNS(=O)(=O)c2cc(C(=O)Nc3cc(Cl)cc(Cl)c3)ccc2F)cc1	TDP43 rescue 14.1µM (no result: Mito fusion act, aSyn yeast inh)
CCCN(C)CCCOc1cc2nc(N3CCCN(C)CC3)nc(NC3CCN(C)CC3)c2cc1OC	none (no result: Mito fusion act, FUS suppressor, Abeta yeast res, TDP43 rescue)
Cc1ccc(S(=O)(=O)NCCC(=O)OCc2ccc([N+](=O)[O-])cc2)cc1C	TDP43 rescue 20µM
CCOc1nc(Nc2ccc(OC)cc2)nc(OCC)n1	none
Cn1c2ccccc2c(=O)c2c(=O)n(-c3ccc(F)cc3)c(-c3cccs3)nc21	none
O=C(Nc1cccc(-c2csc(Nc3cccc(C(F)(F)F)c3)n2)c1)c1ccccc1	TDP43 rescue 18µM
O=C(c1cccc(F)c1)N1CCC(c2nc3ccccc3s2)CC1	TDP43 rescue 13µM
COc1ccc(Nc2ccccc2NC(=O)c2ccccc2Br)cc1	Mito fusion act inconclusive, TDP43 rescue 15.8µM
FC(F)(F)c1ccccc1Cc1c(C2CCCCC2)nc2ccc(Br)cn12	TDP43 rescue inconclusive (no result: Mito fusion act)
Cc1cc(C(=O)CN2C(=O)C3CC=CCC3C2=O)c(C)n1-c1ccccc1 (configuration not stated)	FUS suppressor 32µM, aSyn yeast inh inconclusive
Cc1ccc(S(=O)(=O)N2C[C@H]3[C@H]4C(=O)N(Cc5ccccc5)C(=O)[C@H]4CC(=O)[C@H]3[C@@H]2c2ccccc2F)cc1	FUS suppressor 18µM (no result: Mito fusion act)
COc1ccc(/C(N)=N/OC(=O)c2ccco2)cc1	TDP43 rescue 17.8µM
CC(=O)c1sc(Nc2ccccc2)nc1C	none (no result: Mito fusion act)
COC(=O)[C@]12C[C@H](CC(=O)NCCCN3CCCC3=O)C(=O)N(CCC3=CCCCC3)C1=C[C@H](C(C)C)O[C@@H]2C1CC1	none (no result: Mito fusion act, Abeta yeast res, aSyn yeast inh, TDP43 rescue)
COc1ccc(-c2cc(C#N)nc(Oc3ccc(Cl)cc3)n2)cc1	none (no result: FUS suppressor)
O=C1CCCCCC(=O)[C@H](O)C[C@H](c2ccccc2)O1	none (no result: Mito fusion act)
COc1cccc(NC(=S)NC(Cc2ccccc2)c2ccccc2)c1 (configuration not stated)	Abeta yeast res inconclusive, TDP43 rescue 11.2µM (no result: Mito fusion act)
CCOc1nc(Nc2ccc(OC)c(Cl)c2)nc(OCC)n1	TDP43 rescue 14µM
COCCNC(=O)c1ccc(CSCc2cccc(Cl)c2)o1	TDP43 rescue inconclusive
Cc1cccc(CSCc2ccc(C(=O)NCCc3ccccc3)o2)c1	TDP43 rescue 35µM (no result: Mito fusion act)
C[C@H](CO)N1C[C@H](C)[C@@H](CN(C)S(=O)(=O)c2cccs2)Oc2c(NC(=O)NC3CCCCC3)cccc2C1=O	FUS suppressor 14.1µM (no result: Mito fusion act)
C/C(=N\NC(=S)NCc1ccccc1)c1ccccc1F	Abeta yeast res 11.2µM
CCOc1ccc(/C=N/n2c(C3CCCCC3)n[nH]c2=S)cc1	Abeta yeast res inconclusive, TDP43 rescue inconclusive
